Each structure is given as a SMILES string. The campaign covered roughly 310,000 compounds. About 14,000 (4.5%) showed an effect of 50% or more. The effect is printed as a negative number. What follows is part of a selection rich in strong results, with near analogues and random picks from the rest.
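Further: peak tail current of the secondary pulse compared with the same well before compound.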

Sequence of human ether-à-go-go-related gene (hERG) potassium channel (Q12809 whole entry, looked up): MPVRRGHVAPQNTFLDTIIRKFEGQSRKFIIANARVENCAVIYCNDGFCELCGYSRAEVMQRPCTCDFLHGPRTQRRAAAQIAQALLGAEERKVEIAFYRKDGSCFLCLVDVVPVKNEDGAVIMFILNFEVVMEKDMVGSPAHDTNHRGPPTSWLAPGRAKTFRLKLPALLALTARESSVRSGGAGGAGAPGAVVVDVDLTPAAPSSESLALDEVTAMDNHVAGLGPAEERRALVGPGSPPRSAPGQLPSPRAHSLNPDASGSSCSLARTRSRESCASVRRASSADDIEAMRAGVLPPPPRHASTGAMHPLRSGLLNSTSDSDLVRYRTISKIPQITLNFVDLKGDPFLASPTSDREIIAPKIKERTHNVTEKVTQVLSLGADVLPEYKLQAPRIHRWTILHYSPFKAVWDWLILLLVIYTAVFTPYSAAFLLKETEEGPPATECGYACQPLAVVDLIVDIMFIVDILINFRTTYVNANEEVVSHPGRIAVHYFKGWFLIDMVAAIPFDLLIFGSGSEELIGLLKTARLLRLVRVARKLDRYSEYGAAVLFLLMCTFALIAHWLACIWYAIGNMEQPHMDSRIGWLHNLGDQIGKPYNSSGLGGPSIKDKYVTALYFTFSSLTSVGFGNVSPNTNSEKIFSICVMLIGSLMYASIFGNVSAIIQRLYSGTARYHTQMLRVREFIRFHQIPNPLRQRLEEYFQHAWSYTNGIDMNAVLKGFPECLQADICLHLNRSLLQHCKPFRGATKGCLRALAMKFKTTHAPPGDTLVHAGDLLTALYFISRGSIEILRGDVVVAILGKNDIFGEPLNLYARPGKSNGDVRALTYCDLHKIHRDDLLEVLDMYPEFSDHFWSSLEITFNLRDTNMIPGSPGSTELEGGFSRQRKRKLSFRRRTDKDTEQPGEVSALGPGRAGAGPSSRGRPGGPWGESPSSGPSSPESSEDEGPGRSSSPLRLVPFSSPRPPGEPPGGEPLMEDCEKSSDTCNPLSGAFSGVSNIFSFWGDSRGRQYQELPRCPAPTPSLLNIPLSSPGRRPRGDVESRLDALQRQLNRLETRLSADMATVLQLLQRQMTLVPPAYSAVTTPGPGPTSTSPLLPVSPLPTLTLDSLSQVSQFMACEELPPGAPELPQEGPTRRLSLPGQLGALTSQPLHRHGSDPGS

This assay has as its target human ether-à-go-go-related gene (hERG) potassium channel (human, UniProt Q12809). Briefly: primary screen, population patch clamp on CHO cells stably expressing hERG; higher = less effect of the substance.
As to `COc1ccc(S(=O)(=O)NCC2CCCN(C(=O)CCSC)C2)cc1` (stereo not shown), the “hERG current change (%, negative = inhibition) at 10uM” value stood at 18%.

Turning to `CCOc1ccc2oc(C(=O)NC3CCN(Cc4ccccc4)CC3)c(C)c2c1.Cl`, the “hERG current change (%, negative = inhibition) at 10uM” value was -15.1%.

Regarding `Cl.O=[N+]([O-])c1ccc(N2CCCNCC2)c2ncccc12`, the “hERG current change (%, negative = inhibition) at 10uM” value is listed as -64.8%.

Turning to `O=c1[nH]c(/C=C\c2ccccc2F)nc(O)c1[N+](=O)[O-]`, the “hERG current change (%, negative = inhibition) at 10uM” value turned out to be 17.5%.

Regarding `CCCN1CCC(=O)N([C@H](CSc2ccc(OC)cc2)CC(C)C)CC1`, the “hERG current change (%, negative = inhibition) at 10uM” value is given as -70.8%.

For `CCN(c1cccc(C)c1)S(=O)(=O)c1ccc2c(c1)NC(=O)CS2`, the “hERG current change (%, negative = inhibition) at 10uM” value is -7.28%.

Turning to `Cc1ccn2c(=O)nc(SCC(=O)N3N=C(c4cccs4)CC3c3ccc(F)cc3)nc2c1` (stereo not shown), the “hERG current change (%, negative = inhibition) at 10uM” value is on record as -65%.

For the molecule `COc1cccc(NC(=O)CSc2ccc3nnc(-c4cccnc4)n3n2)c1`, the “hERG current change (%, negative = inhibition) at 10uM” value is listed as -37.5%.

Regarding `COCCNC(=O)CSc1nc2cc3c(cc2c(=O)n1Cc1ccco1)OCO3`, the “hERG current change (%, negative = inhibition) at 10uM” value worked out at -27.4%.

In the case of `CCCCCCN1C=CC=C/C1=C/C=C(C#N)C#N`, the “hERG current change (%, negative = inhibition) at 10uM” value is on record as -76.5%.

For `COc1ccc(Cl)cc1S(=O)(=O)N1CCCC(C(=O)N2CCCC2)C1` (stereo not shown), the “hERG current change (%, negative = inhibition) at 10uM” value was found to be -5.2%.

Take `FC(F)(F)c1ccc(N2CCOCC2)c(Nc2nc3ccccc3n3cnnc23)c1`: the “hERG current change (%, negative = inhibition) at 10uM” value was 7.53%.

With `C=CCn1c(O)c(N=Nc2c(C)n(C)n(-c3ccccc3)c2=O)c(=O)[nH]c1=S`, the “hERG current change (%, negative = inhibition) at 10uM” value is listed as -1.57%.

With `COc1ccc(C2C3=C(CC(C)(C)CC3=O)Oc3ncn(CCO)c(=N)c32)cc1OC` (stereo not shown), the “hERG current change (%, negative = inhibition) at 10uM” value is reported as -24.5%.

On to `COc1ccc(NC(=O)c2nn(C34CC5CC(CC(C5)C3)C4)cc2[N+](=O)[O-])cc1`, for which the “hERG current change (%, negative = inhibition) at 10uM” value came out at -0.0263%.

On to `COc1ccc(C(O)C(C)NC(C)C(O)c2ccc(OC)cc2)cc1` (stereo not shown), for which the “hERG current change (%, negative = inhibition) at 10uM” value is given as 4.3%.

Regarding `COc1ccc(C2C3=C(CC(C)(C)CC3=O)Oc3ncn4nc(-c5cccnc5)nc4c32)cc1` (stereo not shown), the “hERG current change (%, negative = inhibition) at 10uM” value came to -2.59%.

In the case of `CCc1ccc(-c2cc(C)no2)cc1S(=O)(=O)N1CCOc2ccc(C)cc21`, the “hERG current change (%, negative = inhibition) at 10uM” value worked out at 13.1%.

Regarding `O=C(Nc1cccc(F)c1)C1CCN(C(=O)c2ccccc2Cl)CC1`, the “hERG current change (%, negative = inhibition) at 10uM” value is -8.66%.

With `COC(=O)C1=C(c2ccc(C(C)=O)cc2)C[C@@H]2CC[C@H]1N2C(=O)NCc1ccc(C(F)(F)F)cc1`, the “hERG current change (%, negative = inhibition) at 10uM” value is recorded as 30%.

For `COC(=O)c1ccccc1NC(=O)COC(=O)c1cccnc1`, the “hERG current change (%, negative = inhibition) at 10uM” value is recorded as 6.42%.

In the case of `CN1CCN(c2nc(-c3ccc(Cl)cc3Cl)nc3ccccc23)CC1`, the “hERG current change (%, negative = inhibition) at 10uM” value is reported as -73.9%.

Regarding `O=C(CCC(=O)N1CCSc2ccccc21)NCc1ccc(Cl)cc1`, the “hERG current change (%, negative = inhibition) at 10uM” value is on record as -33.8%.

In the case of `Cc1c(Cl)cccc1N1CC(C)(C)C1=O`, the “hERG current change (%, negative = inhibition) at 10uM” value is -2.95%.

Turning to `Cc1ccc(Cn2c(Sc3nnc(C)s3)nc3c2c(=O)[nH]c(=O)n3C)cc1`, the “hERG current change (%, negative = inhibition) at 10uM” value stood at -46.8%.

For the molecule `CCCN(CC(=O)Nc1c(C)cccc1CC)C(=O)SCC`, the “hERG current change (%, negative = inhibition) at 10uM” value is given as 10%.

Take `C=CCn1c(SCC(=O)N(CC)C2CCS(=O)(=O)C2)nnc1-c1ccccc1` (stereo not shown): the “hERG current change (%, negative = inhibition) at 10uM” value is -2.7%.

Take `CN(C)C(C)(C)/C=C/C(O)(c1ccccc1)c1ccccc1`: the “hERG current change (%, negative = inhibition) at 10uM” value is on record as -36.6%.

`O=C1CC(Sc2nnc(-c3ccccc3)o2)C(=O)N1c1ccccc1` (stereo not shown): the “hERG current change (%, negative = inhibition) at 10uM” value was determined as 3.12%.

With `Cc1cccc(-n2[nH]c3c4c(ccc3c2=O)C(=O)c2ccccc2C4=O)c1`, the “hERG current change (%, negative = inhibition) at 10uM” value turned out to be 4.95%.

For the molecule `CCCCn1c(=O)n(C)c(=O)c2c(C(F)(F)F)cc(-c3ccncc3)nc21`, the “hERG current change (%, negative = inhibition) at 10uM” value is -28%.

For `CN1CCN(CCCC(=O)c2ccc(F)cc2)CC1.Cl`, the “hERG current change (%, negative = inhibition) at 10uM” value is recorded as -14.5%.

As for `c1ccc(N2CCN(c3nnnn3-c3ccccc3)CC2)cc1`, the “hERG current change (%, negative = inhibition) at 10uM” value worked out at -11.2%.

Consider `COc1ccc(S(=O)(=O)N(CC(=O)O)c2ccc(C)cc2)cc1`, for which the “hERG current change (%, negative = inhibition) at 10uM” value is reported as 4%.

For the molecule `CCc1cc2cc(C)ccc2nc1SCC(=O)N1CCN(C(=O)c2ccco2)CC1`, the “hERG current change (%, negative = inhibition) at 10uM” value was -53.4%.

Consider `CCN(CC(=O)NCc1ccc(Cl)cc1)C(=O)c1cnc(Cl)c(Cl)c1`, for which the “hERG current change (%, negative = inhibition) at 10uM” value was found to be 5.29%.

As to `C=CCN(c1ccccc1C(=O)NCC(=O)O)S(=O)(=O)c1ccccc1C`, the “hERG current change (%, negative = inhibition) at 10uM” value is recorded as 24.7%.

For `CN(CC(=O)Nc1ccccc1Cl)C(=O)CN1C(=O)NC(c2ccccc2)(c2ccccc2)C1=O`, the “hERG current change (%, negative = inhibition) at 10uM” value is reported as -66.8%.

Consider `CCCN(CCC)CC(O)COc1ccc2c(c1)OCO2.Cl` (stereo not shown), for which the “hERG current change (%, negative = inhibition) at 10uM” value was -28.8%.

With `Cn1c(CN2CCCCC2)nc2cc(NC(=O)c3ccc(Cl)cc3)ccc21`, the “hERG current change (%, negative = inhibition) at 10uM” value is reported as -59.8%.

As for `COc1ccc(C(=O)NN(C)c2nc(-c3ccccc3)nnc2C(F)(F)F)cc1`, the “hERG current change (%, negative = inhibition) at 10uM” value is on record as 7%.

On to `COc1cccc(-c2nc(N3CCN(C)CC3)c3ccccc3n2)c1O`, for which the “hERG current change (%, negative = inhibition) at 10uM” value is recorded as -30.8%.

As to `CC(C)CN=Cc1c(O)c([N+](=O)[O-])cc2oc3c(c12)CCCC3`, the “hERG current change (%, negative = inhibition) at 10uM” value is reported as 0.113%.

The record behind these values is PMC4336329 (PLoS ONE, 2015).
